Data as given in the supplement of paper PMC10849652.
Of roughly 8,800 targets only a part is listed; those with a hit were picked by preference. About 0.5% of all pairs of compound and target were hits.

These targets were tested with CCCS(=O)(=O)Nc1ccc(F)c(C(=O)c2c[nH]c3ncc(Cl)cc23)c1F (assay: log2 fold change, soluble protein after heating vs DMSO (PISA); higher = thermal stabilisation; K562 lysate, 10 uM; active = over 0.2 and 3.5 SD of the protein, either way, in both replicates (recomputed)).
Procedure, shortened: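 Soluble protein was defined as the supernatant remaining after 21,000xg for 90 min, following pooling of heated aliquots and adjustment to 0.5% NP-40 at 4°C. Before that, crude K562 extract at 1 mg/mL protein in PBS pH 7.4 with 1 mM MgCl2 was treated with 10 μM compound for 30 min and heated for 3 min across 48°C-58°C. Quantification used TMTpro 16plex LC-MS/MS with channel sums equalised, and values are log-two fold changes in thermal stability relative to solvent controls from duplicates.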

Sequence of UniProt P24863 (P24863 whole entry, looked up): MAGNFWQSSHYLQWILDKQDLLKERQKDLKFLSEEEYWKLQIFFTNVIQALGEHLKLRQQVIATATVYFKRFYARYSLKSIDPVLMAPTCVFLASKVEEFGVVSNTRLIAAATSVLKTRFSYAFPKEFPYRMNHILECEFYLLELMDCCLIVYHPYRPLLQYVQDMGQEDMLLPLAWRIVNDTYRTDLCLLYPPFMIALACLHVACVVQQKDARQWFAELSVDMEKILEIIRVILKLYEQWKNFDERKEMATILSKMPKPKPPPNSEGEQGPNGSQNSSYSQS
Sequence of UniProt P56945 (P56945 whole entry, looked up): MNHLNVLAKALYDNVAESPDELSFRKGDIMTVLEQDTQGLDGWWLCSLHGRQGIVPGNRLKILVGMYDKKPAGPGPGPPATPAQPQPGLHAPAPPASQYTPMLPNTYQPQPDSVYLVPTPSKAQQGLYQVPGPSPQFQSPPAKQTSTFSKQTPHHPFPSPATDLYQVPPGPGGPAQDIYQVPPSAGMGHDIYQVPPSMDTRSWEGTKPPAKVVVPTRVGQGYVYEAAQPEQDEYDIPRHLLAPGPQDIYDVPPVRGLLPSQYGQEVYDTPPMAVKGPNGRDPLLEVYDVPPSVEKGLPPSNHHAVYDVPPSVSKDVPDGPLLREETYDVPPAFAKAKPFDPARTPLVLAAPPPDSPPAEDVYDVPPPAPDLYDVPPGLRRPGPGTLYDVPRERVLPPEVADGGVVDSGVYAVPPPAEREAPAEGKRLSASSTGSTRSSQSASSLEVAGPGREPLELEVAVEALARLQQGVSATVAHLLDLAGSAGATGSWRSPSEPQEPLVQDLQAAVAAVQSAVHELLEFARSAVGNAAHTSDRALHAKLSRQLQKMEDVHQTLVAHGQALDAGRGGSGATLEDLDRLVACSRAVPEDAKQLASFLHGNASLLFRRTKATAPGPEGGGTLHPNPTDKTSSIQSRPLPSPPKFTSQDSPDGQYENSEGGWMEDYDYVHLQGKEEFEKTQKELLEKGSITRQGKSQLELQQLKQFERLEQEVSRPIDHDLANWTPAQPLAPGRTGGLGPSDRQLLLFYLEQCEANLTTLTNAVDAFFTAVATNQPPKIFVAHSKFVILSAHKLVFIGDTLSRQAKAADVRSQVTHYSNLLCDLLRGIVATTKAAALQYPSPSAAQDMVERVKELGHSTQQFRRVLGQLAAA
Sequence of UniProt P49918 (P49918 whole entry, looked up): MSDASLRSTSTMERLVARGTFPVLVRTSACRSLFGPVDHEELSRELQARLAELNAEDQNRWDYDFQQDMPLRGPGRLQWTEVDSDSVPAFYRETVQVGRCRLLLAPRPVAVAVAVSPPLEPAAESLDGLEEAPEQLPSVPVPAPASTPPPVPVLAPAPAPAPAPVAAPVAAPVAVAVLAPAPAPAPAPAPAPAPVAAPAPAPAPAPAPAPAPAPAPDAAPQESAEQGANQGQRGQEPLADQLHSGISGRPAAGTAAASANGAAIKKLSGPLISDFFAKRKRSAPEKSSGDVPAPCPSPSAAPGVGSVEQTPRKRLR
Sequence of UniProt O14965 (O14965 whole entry, looked up): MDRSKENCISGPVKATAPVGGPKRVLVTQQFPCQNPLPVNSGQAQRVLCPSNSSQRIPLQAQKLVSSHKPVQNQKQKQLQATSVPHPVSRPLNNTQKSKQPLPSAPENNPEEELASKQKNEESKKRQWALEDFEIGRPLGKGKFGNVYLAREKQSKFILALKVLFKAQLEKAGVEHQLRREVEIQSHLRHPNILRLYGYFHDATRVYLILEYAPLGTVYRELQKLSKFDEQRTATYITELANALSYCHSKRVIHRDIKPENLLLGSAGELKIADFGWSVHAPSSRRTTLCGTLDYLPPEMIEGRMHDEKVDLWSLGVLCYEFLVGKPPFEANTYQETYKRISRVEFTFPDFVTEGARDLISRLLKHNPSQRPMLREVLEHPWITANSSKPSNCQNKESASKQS
Sequence of UniProt P14635 (P14635 whole entry, looked up): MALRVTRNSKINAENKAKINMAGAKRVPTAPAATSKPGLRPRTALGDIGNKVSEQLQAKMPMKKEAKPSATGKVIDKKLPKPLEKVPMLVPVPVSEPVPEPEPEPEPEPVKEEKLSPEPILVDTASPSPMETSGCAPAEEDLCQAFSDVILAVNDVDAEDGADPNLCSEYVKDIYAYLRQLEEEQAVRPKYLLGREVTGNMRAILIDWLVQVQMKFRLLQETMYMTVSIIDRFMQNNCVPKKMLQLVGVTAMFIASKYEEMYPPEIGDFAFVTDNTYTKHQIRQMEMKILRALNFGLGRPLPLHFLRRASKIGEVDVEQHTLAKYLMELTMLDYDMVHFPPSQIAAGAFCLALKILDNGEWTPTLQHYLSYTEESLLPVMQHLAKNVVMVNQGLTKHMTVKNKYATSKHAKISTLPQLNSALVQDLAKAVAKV
Sequence of UniProt P27824 (P27824 whole entry, looked up): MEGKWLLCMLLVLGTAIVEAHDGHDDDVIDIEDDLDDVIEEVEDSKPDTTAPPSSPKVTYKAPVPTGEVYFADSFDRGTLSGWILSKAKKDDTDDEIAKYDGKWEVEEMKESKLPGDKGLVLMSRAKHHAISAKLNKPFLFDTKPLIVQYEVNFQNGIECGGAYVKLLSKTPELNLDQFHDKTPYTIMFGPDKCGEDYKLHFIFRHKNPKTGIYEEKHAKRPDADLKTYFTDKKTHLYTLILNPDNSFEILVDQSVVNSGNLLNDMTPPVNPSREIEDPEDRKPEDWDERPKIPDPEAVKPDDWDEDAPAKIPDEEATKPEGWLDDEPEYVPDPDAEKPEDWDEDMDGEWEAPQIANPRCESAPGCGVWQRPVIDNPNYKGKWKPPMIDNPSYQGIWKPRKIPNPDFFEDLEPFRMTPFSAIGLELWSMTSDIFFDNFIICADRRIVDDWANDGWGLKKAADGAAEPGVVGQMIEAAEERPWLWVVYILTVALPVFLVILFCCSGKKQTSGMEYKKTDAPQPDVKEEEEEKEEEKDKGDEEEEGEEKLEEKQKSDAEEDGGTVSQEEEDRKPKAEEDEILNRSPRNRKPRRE
Sequence of UniProt P51946 (P51946 whole entry, looked up): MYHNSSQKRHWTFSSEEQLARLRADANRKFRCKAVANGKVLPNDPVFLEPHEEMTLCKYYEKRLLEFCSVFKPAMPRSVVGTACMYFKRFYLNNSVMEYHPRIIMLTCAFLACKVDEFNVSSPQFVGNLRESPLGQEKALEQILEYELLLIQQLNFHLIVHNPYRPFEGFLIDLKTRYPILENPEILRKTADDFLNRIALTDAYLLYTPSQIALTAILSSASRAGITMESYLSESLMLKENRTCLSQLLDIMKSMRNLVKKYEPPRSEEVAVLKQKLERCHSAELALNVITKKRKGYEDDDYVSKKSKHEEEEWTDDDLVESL
Sequence of UniProt O75081 (O75081 whole entry, looked up): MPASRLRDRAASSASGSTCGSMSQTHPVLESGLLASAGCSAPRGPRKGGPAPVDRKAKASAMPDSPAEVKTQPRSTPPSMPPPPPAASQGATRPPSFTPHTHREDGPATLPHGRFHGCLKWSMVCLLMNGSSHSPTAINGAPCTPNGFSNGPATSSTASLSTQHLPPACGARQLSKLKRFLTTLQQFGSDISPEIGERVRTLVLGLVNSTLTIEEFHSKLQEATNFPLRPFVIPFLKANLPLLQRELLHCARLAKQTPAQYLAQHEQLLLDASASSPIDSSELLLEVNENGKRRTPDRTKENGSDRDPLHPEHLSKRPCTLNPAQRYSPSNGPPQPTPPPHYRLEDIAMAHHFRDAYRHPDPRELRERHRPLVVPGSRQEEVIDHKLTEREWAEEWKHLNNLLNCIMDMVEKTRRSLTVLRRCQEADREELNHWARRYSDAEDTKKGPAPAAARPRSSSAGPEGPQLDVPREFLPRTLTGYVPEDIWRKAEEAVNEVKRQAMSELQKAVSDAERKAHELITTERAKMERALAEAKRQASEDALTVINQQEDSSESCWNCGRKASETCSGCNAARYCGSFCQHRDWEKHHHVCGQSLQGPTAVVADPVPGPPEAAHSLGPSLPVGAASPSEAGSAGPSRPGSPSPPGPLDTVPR
Sequence of UniProt O75143 (O75143 whole entry, looked up): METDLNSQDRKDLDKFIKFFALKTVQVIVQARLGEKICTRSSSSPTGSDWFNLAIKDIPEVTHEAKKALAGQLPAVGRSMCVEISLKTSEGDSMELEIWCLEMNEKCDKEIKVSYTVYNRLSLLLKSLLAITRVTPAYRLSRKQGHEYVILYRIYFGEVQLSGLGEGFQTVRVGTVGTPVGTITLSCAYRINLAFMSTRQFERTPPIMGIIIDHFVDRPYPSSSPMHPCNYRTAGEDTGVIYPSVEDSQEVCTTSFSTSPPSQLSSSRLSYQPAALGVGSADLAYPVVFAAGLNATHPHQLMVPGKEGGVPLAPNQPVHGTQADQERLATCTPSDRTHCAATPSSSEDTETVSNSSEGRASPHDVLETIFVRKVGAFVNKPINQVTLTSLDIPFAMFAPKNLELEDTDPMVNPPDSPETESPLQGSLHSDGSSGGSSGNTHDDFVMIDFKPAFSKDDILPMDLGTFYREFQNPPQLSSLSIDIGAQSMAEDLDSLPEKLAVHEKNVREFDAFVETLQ
Sequence of UniProt O00311 (O00311 whole entry, looked up): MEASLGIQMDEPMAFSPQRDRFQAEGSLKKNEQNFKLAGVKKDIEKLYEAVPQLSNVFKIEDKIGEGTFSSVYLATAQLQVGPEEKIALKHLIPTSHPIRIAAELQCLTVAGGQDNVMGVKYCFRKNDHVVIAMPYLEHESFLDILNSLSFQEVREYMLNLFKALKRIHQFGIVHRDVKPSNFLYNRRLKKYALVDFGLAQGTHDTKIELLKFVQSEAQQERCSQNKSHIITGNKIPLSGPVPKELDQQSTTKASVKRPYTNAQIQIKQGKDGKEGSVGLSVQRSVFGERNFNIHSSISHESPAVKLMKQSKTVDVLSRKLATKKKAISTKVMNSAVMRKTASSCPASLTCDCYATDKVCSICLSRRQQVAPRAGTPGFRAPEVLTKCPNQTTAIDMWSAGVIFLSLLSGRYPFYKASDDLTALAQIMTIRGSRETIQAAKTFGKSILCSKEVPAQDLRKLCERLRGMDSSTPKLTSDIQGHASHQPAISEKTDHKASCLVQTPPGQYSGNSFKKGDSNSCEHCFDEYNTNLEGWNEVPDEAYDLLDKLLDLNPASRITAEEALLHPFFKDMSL

log2 fold change, inactive:
CENPQ (UniProt Q7L2Z9) -0.167
CD63 (UniProt P08962) 0.084
CARS isoform 3 (UniProt P49589) 0.004
CCNC (UniProt P24863) 0.046
CBFA2T3 (UniProt O75081) 0.018
BUB1B isoform 3 (UniProt O60566) 0.024
CES2 isoform 4 (UniProt O00748) -0.024
CDC123 (UniProt O75794) 0.014
CCDC85B (UniProt Q15834) 0.04
CARD9 (UniProt Q9H257) 0.026
CANX isoform 2 (UniProt P27824) -0.012
CDKN2AIP (UniProt Q9NXV6) 0.022
AURKA (UniProt O14965) 0.068
CDC42BPA isoform 6 (UniProt Q5VT25) 0.036
ATG13 isoform 2 (UniProt O75143) 0.042
CARHSP1 (UniProt Q9Y2V2) -0.015
CCAR2 (UniProt Q8N163) -0.004
ATP6V0A2 (UniProt Q9Y487) 0.013
CCPG1 isoform 5 (UniProt Q9ULG6) -0.038
CCNB1 (UniProt P14635) -0.021
CCNH (UniProt P51946) 0.001
BCAR1 isoform 6 (UniProt P56945) 0.018
CDAN1 (UniProt Q8IWY9) 0.004
CDK13 (UniProt Q14004) -0.031
CFDP1 (UniProt Q9UEE9) -0.008
ATP11A (UniProt P98196) -0.015
BCKDK (UniProt O14874) 0.002
BLOC1S6 (UniProt Q9UL45) 0.007
CBX1 (UniProt P83916) 0.015
CDC7 (UniProt O00311) 0.073
C19orf54 (UniProt Q5BKX5) -0.028
C8orf37 (UniProt Q96NL8) -0.061
CDK2 (UniProt P24941) 0.012
CEP76 (UniProt Q8TAP6) -0.023
CDK11B (UniProt P21127) 0.002
CASC4 (UniProt Q6P4E1) 0.02
CCDC32 isoform 2 (UniProt Q9BV29) 0
BCR (UniProt P11274) 0.043
ATP13A1 (UniProt Q9HD20) 0.013
CDKN1C (UniProt P49918) -0.003
